We go through 19 molecules from PubChem BioAssay (Tox21).

Records with an inconclusive call do not appear. A call without a number means that no potency is given here. Calls of active or inactive are those of the source. Calls come from the whole dose curve; as a rule, active = well fitted cell-killing curve with a large enough effect in the repeat runs; inconclusive = weak or mixed curves, or effect the other way; inactive = flat fitted curve, though single readings scatter.
Potency is the fitted concentration of half-maximal effect.

This assay can be described thus: cAMP Responsive Elements (CRE) small molecule agonists, cell-based qHTS assay: qHTS cell viability counter screen (AID 2060914). Note: nearly all actives have a fitted effect of over 50% in size. Particulars: CRE-bla HEK293T viability, CellTiter-Glo luminescence, 5 h; series mostly up to 92.4 µM. Put shortly: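 Luminescence read-out (CellTiter-Glo, 30 min RT) of ATP-based viability in CRE-bla HEK 293T cells, run in the same wells as the β-lactamase reporter assay after 3 h compound treatment at 37 °C.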
(qHTS replaces the single test concentration by a dilution series.)
In the case of `O=C(Cl)c1ccccc1F`, the Potency result is “inactive”.

Regarding `CCOP(=S)(OCC)SC(CCl)N1C(=O)c2ccccc2C1=O` (centres undefined), the Potency result is “inactive”.

Turning to `Cc1cc(C2CC2)nc(Nc2ccccc2)n1`, the Potency entry is “inactive”.

Consider `O=[N+]([O-])c1ccccc1O`, for which the Potency entry was “inactive”.

For `COC(=O)N(OC)c1ccccc1COc1ccn(-c2ccc(Cl)cc2)n1`, the Potency was 5.45 µM (active).

For `C=C1C[C@@H]2[C@H](CC[C@]3(C)C(=O)CC[C@@H]23)[C@@]2(C)C=CC(=O)C=C12`, the Potency result is “inactive”.

Turning to `O=S1(=O)OCC2C(CO1)C1(Cl)C(Cl)=C(Cl)C2(Cl)C1(Cl)Cl` (centres undefined), the Potency result was “inactive”.

In the case of `O=C1C(Cl)=C(Cl)C(=O)c2ccccc21`, the Potency entry was “inactive”.

Take `C=C(C)[C@H]1Cc2c(ccc3c2O[C@@H]2COc4cc(OC)c(OC)cc4[C@@H]2C3=O)O1`: the Potency entry is “inactive”.

For `COc1ccc(/C(=C/C(=O)N2CCOCC2)c2ccc(Cl)cc2)cc1OC`, the Potency result is “inactive”.

Turning to `NC(=O)CI`, the Potency entry is “inactive”.

Turning to `CCN(N=O)C(N)=O`, the Potency result is “inactive”.

With `CCCCOC(=O)CCC(=O)OCCCC`, the Potency result is “inactive”.

As to `N#C/C=C/C#N`, the Potency result is “inactive”.

Take `CC(C)Nc1ccc(Nc2ccccc2)cc1`: the Potency entry is “inactive”.

`CCOP(=S)(OCC)SCSCC`: the Potency entry is “inactive”.

On to `COP(=S)(OC)Oc1cc(Cl)c(Br)cc1Cl`, for which the Potency entry was “inactive”.

As to `Cc1ccc2ccccc2c1`, the Potency result is “inactive”.

As for `Cc1cc(C)c(C(=O)P(=O)(C(=O)c2c(C)cc(C)cc2C)c2ccccc2)c(C)c1`, the Potency result is “inactive”.
